An excerpt weighted towards active compounds, which were near 5% of everything screened.
SENP7 block: blocks the human protease SENP7. inhibition, % at 5 µM. 1.5% of 330,000 active. AID 434973. recombinant SENP7, Z-RLRGG-aminoluciferin luminescence, 40 min;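 active = inhibition above about 50% at the single test dose, limit read from the data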;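 also: plate controls were DMSO with enzyme for no effect and no enzyme buffer wells for full effect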
AHR act: activates the human aryl hydrocarbon receptor; P35869; AHR-responsive luciferase reporter cells, luminescence; AID 2796; activation, % at 5 µM; 2.5% of 320,000 active; in the data active = activation above about 47%;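 also: 0% = vehicle wells and 100% = reference agonist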
Target sequence (P35869 whole entry, looked up): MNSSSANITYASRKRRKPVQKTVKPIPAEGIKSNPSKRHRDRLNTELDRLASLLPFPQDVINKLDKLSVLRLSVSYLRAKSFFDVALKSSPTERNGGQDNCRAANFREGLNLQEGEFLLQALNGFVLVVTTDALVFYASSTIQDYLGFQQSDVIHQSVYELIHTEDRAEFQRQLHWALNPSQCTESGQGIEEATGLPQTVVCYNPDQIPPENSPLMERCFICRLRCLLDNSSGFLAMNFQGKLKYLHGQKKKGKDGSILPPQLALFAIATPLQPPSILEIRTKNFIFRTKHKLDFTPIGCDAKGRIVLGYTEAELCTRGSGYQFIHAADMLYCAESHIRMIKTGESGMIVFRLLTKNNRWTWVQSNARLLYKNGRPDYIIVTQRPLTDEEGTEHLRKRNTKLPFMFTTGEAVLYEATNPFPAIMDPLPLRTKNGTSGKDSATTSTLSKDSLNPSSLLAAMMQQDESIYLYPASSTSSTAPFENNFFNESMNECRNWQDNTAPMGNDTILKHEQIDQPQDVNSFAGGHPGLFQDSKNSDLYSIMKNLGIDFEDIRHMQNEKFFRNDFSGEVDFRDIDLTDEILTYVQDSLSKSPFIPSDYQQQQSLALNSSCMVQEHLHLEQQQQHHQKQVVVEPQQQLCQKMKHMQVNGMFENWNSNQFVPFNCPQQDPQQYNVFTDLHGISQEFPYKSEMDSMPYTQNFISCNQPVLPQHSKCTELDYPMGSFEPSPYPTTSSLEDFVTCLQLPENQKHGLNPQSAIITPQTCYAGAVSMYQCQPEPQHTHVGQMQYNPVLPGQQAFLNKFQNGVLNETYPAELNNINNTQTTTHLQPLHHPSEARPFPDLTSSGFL
SENP8 block-1: blocks human SENP8 cleavage of Nedd8 substrate; Q96LD8; recombinant SENP8, Nedd8 substrate fluorescence; inhibition, % at 20 µM; 0.64% of 360,000 active; AID 602440; in the data active = inhibition mostly above about 40%, no sharp cut-off; inactive = mostly below about 27%
SENP6 inh: inhibitors of human SENP6 protease; Q9GZR1; Recombinant SENP6 catalytic domain, aminoluciferin luminescence; inhibition, % at 10 µM; 1.8% of 330,000 active;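 active = inhibition above about 50% at the single tested dose, limit read from the data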;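 also: plate controls were DMSO wells with enzyme for no effect and DMSO wells lacking enzyme for full effect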
SENP8 block-2: inhibitors of human SENP8 protease | Q96LD8 | purified SENP8, Z-RLRGG-aminoluciferin cleavage, luminescence | inhibition, % at 10 µM | 1.2% of 330,000 active; in the data active = inhibition above about 50%
EBI2 antag: antagonists of human EBI2 receptor; P32249; EBI2 beta-arrestin recruitment, luminescence, 7a,25-OHC stimulated; inhibition, % at 5 µM; 0.81% of 360,000 active; AID 651636; in the data active = inhibition above about 38%;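 also: enzyme fragment complementation signal reports receptor beta-arrestin coupling in cells; 0% = agonist plus DMSO wells and 100% = wells without agonist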
* marks the source's active call; other numbers are inactive results; / = not tested or not shown.

SMILES	SENP7 block	AHR act	SENP8 block-1	SENP6 inh	SENP8 block-2	EBI2 antag
Cc1ccccc1/C=N/Nc1nc2ccccc2[nH]1	-9.0	65.2*	-106.2	-7.3	-17.2	-0.6
COc1ccc(OC)c(CNC(=O)COc2cc(=O)n(C)c3ccccc23)c1	3.3	57.0*	19.8	-4.0	-6.7	-8.0
COc1ccc2nc(NCc3ccccc3)[nH]c2c1	3.2	17.3	8.6	-2.9	-4.7	3.3
O=[N+]([O-])c1cc(Cl)cc(/C=N/n2cnnc2)c1O	-8.4	1.2	47.2*	-9.0	-6.1	12.1
O=C(Nc1nc(-c2ccncc2)cs1)c1ccco1	-1.4	11.2	-16.6	2.1	-0.3	-9.3
O=S1(=O)N=C(Nc2ccc(N3CCOCC3)cc2)c2ccccc21	-4.4	10.6	25.5	-5.3	1.6	-2.4
O=C(Nc1nc2c(s1)CCCC2)c1cccs1	96.4*	58.5*	-37.1	95.0*	92.4*	-5.4
O=C(NCCCN1CCOCC1)c1ccccc1N1C(=O)[C@@H]2Cc3c([nH]c4ccccc34)C(c3ccc(F)cc3)N2C1=O (stereo partly specified)	-8.2	7.6	-1.3	-6.9	-10.9	5.6
O=C(Nc1ccc(S(=O)(=O)N2CCCCC2)cc1)c1ccc(CN2CCc3ccccc3C2)cc1	-6.1	-9.9	53.1*	2.6	1.4	-8.3
COc1ccc(NC(=O)c2ccc(OCC3CCCO3)cc2)cc1OC (stereo unspecified)	4.3	2.0	13.7	-7.7	0.1	2.0
CCSc1nnc(CNc2ccc(C)cc2)n1C	4.6	75.4*	9.3	5.3	2.3	-4.6
CC(C)CN(C(=O)c1ccc(S(=O)(=O)N2CCCC2)cc1)C1CCS(=O)(=O)C1 (stereo unspecified)	1.9	-0.6	-4.5	-4.5	-3.6	0.1
COc1ccccc1Nc1nnc(SCc2cc(=O)n3ccsc3n2)s1	1.9	6.3	-37.7	4.1	-6.8	-0.1
Cc1ccc2nc(-c3ccc(NS(=O)(=O)c4ccc(F)cc4)cc3)sc2c1	7.0	26.1	-395.3	20.0	1.6	5.2
O=C(NC1=C(Nc2ccc(Cl)cc2)C(=O)c2ccccc2C1=O)c1ccccc1	12.9	69.2*	52.0*	12.1	10.8	-13.9
Cc1cc(C)c(S(=O)(=O)N2CCN(c3ccccn3)CC2)c(C)c1	-0.5	/	6.9	-3.2	-13.4	-7.8
CCN(CC)c1ccc(/C=c2\sc3nnc(-c4ccccc4Cl)n3c2=O)cc1	3.5	2.5	61.3*	2.0	6.7	35.4
Cc1cc(/C=C(\C#N)C(=O)Nc2ccccc2)c(C)n1-c1cccnc1	-8.9	29.6	-118.8	-20.2	-13.7	8.5
Cc1cc(C)c2ccc3c(C)c(C)nc3c2[nH]1	0.8	68.3*	-61.3	-16.1	-7.0	23.0
Cc1ccccc1NC(=O)C(C)N1C(=O)c2ccccc2C1=O (stereo unspecified)	0.4	1.3	16.2	-15.2	2.8	-8.0
Cn1c(O)c(/C=C2\C=Nc3ccccc32)sc1=Nc1ccc(C(=O)O)cc1	-1.9	51.3*	1.4	-4.8	6.1	7.5
CCOC(=O)[C@]12CCCC=C1N(Cc1ccc3c(c1)OCO3)C(=O)[C@H](CC(=O)N1CCC(c3ccccc3)CC1)C2	/	/	18.2	/	/	10.3
O=C(CSc1nnc(SCc2cccc3ccccc23)s1)N/N=C/c1c[nH]c2ccccc12	-0.7	47.0*	22.6	13.0	-1.0	12.1
N=c1scc(-c2ccccc2)n1/N=C/c1ccco1	5.8	27.6	-41.0	0.9	-1.3	-3.3
C/C(=N\NC(=S)NC(C)C)c1ccc2c(c1)OCCO2	-1.4	11.1	15.1	-12.1	-2.4	-18.7
SMILES	SENP7 block	AHR act	SENP8 block-1	SENP6 inh	SENP8 block-2	EBI2 antag
Cc1ccc(C(=O)COC(=O)c2cccc(O)c2)s1	95.1*	/	-4.2	93.2*	83.2*	-27.0
Fc1ccc(/C=N/Nc2nc3ccccc3[nH]2)cc1F	-1.2	49.0*	-57.4	-4.6	-19.1	-6.7
c1ccc(OC2CCCCC2N2CCOCC2)cc1 (stereo unspecified)	/	/	17.2	/	/	-2.8
CCOc1ccccc1CSc1nc2ccccc2[nH]1	-8.1	53.6*	14.1	-2.3	-24.3	9.5
Cc1cc(/C=N/NC(=O)c2ccsc2)c(C)n1-c1cnccn1	-6.9	77.5*	17.7	-7.4	-15.1	-8.6
O=C(O)c1c[nH]c2ccc([N+](=O)[O-])cc2c1=O	/	/	11.4	/	/	13.7
CCOC(=O)N1CCN(C(=O)COc2ccc(S(=O)(=O)Nc3ccc(OCC)cc3)cc2)CC1	8.4	-0.6	5.3	8.3	-4.6	-20.0
c1ccc(-c2cc3c(nn2)CCc2nonc2-3)cc1	-5.8	57.2*	4.4	-21.8	-10.4	-0.2
N/C(=N\OC(=O)c1ccc(F)cc1)c1cccc([N+](=O)[O-])c1	20.5	25.3	11.5	18.7	-17.7	-14.0
Cc1ccc(Nc2c(-c3ccc(C)o3)nc3cnccn23)cc1	4.2	18.0	-447.6	-8.4	-9.6	3.2
COC1C=CC=C(C)C(=O)NC2=CC(=O)C(N)=C(CC(C)CC(OC)C(O)C(C)C=C(C)C1OC(N)=O)C2=O (stereo unspecified)	/	/	57.2*	/	/	-31.3
CCc1nnc(NC(=O)c2oc3ccccc3c2COC(C)C)s1	4.5	74.4*	-64.1	4.5	-3.2	-9.0
Cc1ccc2nc(-c3ccc(SCC(=O)Nc4ccc5c(c4)OCCO5)nc3)[nH]c2c1	50.6*	29.9	-372.2	-27.3	-11.0	26.6
C/C(=N\Nc1nc(C(=O)O)cs1)c1ccccc1	7.9	12.8	/	-2.5	-10.0	/
CCNC(=O)C1(C)CCCN1C(=O)c1ccc2c(c1)OCO2 (stereo unspecified)	/	/	16.6	/	/	-2.1
Cc1nc2ccccc2nc1SCC(=O)c1ccccc1	-14.4	48.0*	21.3	-12.5	-11.4	2.4
Cc1cc(C(=O)CSc2nc3ccc(Cl)cc3[nH]2)c(C)n1CC1CCCO1 (stereo unspecified)	-1.8	28.6	-12.4	-6.5	-1.6	-2.6
Cc1c(Cl)ccc2c(C(O)CBr)cc(-c3ccccc3)nc12 (stereo unspecified)	/	/	-5.0	/	/	7.3
O=C(Nc1ccccc1)c1ccc2snnc2c1	17.6	63.0*	2.6	27.7	13.5	0.8
O=C(c1ccccc1)C1C(=O)c2ccccc2C1=O	11.6	18.8	46.3*	9.1	0.8	-7.8
O=C(N/N=C\c1ccc(Cl)s1)c1ccc(Cn2cccn2)o1	1.8	73.0*	-8.1	-6.0	-1.7	-0.9
Cc1cccc(C)c1-n1nnnc1C(c1ccccc1)N1CCN(C/C=C/c2ccccc2)CC1 (stereo unspecified)	/	/	18.7	/	/	36.2
NNC(=O)CN1CCCc2ccccc21	-4.9	71.3*	-19.4	-4.8	-3.8	-1.3
Cc1ccccc1OCCC(=O)N1CCN(S(=O)(=O)c2ccc(F)cc2)CC1	-1.3	5.0	-3.5	-0.3	7.0	29.4
CCNC(=O)C1CCCN(C(=O)c2ccccc2OC(F)(F)F)CC1 (stereo unspecified)	/	/	23.1	/	/	2.4
